Results reported in PubChem BioAssay AID1259400 (National Center for Advancing Translational Sciences (NCATS), 2018).
Among all 350,000 compounds or so, about 2,100 (0.6%) were called active. Not shown: some 1% with an inconclusive outcome.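 How the source made its calls: active means activity change of -60% or lower, but not beyond a set lower limit; inconclusive means change between -60% and -40%, or beyond the set limit; inactive means change above -40%.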 For the sample, actives were picked, then their nearest neighbours and some compounds at random.

biological target: Relaxin receptor 1 (Homo sapiens) (UniProt Q9HBX9); assay: qHTS Assay for Antagonists of the Relaxin Receptor RXFP1; conditions: HEK293-RXFP1, relaxin-stimulated cAMP HTRF, 30 min; at 57.5 µM; hits give low values
Source text: The relaxin hormone is involved in the variety of biological functions in normal tissues and diseases. The role of relaxin is well-established in female reproduction and parturition, mammary gland and endometrial development, maintenance of myometrial quiescence during pregnancy. Relaxin signaling through its G protein-coupled receptor (GPCR) RXFP1 results in ECM remodeling through regulation of collagen deposition, cell invasiveness, proliferation and overall tissue homeostasis. […] Recombinant human relaxin (rhRlx) is currently being tested in clinical trials as a protective agent in congestive heart failure, in treating severe preeclampsia, and as an anti-fibrotic agent in various organs. […] Upon relaxin binding RXFP1 activation leads to the activation of adenylate cyclase (AC) via G?s. cAMP will activate PKA, which phosphorylates many signaling proteins. Thus, detection of cAMP increase is an easy and reliable indication of relaxin receptor activation. To screen for antagonists of the relaxin receptor, a HEK293T cell line stably transfected with RXFP1 was used. RXFP1 activation by relaxin in presence of various concentrations of tested compounds was assayed by changes in cAMP levels as detected with a time-resolved fluorescence energy transfer (TR-FRET) cAMP detection kit.
For the primary screening, we used HTRF(R) (Homogenous Time-Resolved Fluorescence) cAMP HiRange assay (Cisbio Bioassays, 62AM6PEJ). Presence of cAMP in the cell lysate disrupts binding between the Cryptate-labeled anti-cAMP and d2-labeled cAMP pair, leading to a decrease in TR-FRET signal. The libraries were screened at two doses (57microM and 11microM), followed by a confirmation of the hits at 7-point serial dilution in the range of final concentrations [57microM - 78nM]. Data were normalized to the controls for basal activity (buffer only) and 100% activity (5 nM porcine relaxin). The EC50 values were determined from concentration-response data modeled with the standard Hill equation. NCGC Assay Protocol Summary: HiHEK (Hawaiian HEK293 LGR7 stably transfected with human RXFP1) were grown in the following media: DMEM+10%FBS+Pen/Strep + Geneticin (1mg/ml). For the assay, the cells were seeded in DMEM+Pen/Strep (with no serum & selective antibiotics) at 2,100 cells/ 3microl/well with MultiDrop Combi dispenser (Thermo Scientific, Logan, UT) onto white tissue culture treated solid bottom1536-well plates (Greiner #789173-F) and allowed to attach/recover overnight at 37 degrees C, 5% CO2. Next, 23nl/well of compound solutions in DMSO were transferred into wells with a pintool (Kalypsis, San Diego, CA). […] EC80 (relaxin at 50pM final concentration) was dispensed to the rest of the plate except columns 1&2 which were used as a negative control (EC0, buffer only), 1microl/well also. The cells were stimulated by relaxin in the presence of compounds for 30 minutes at 37 degrees C, 5% CO2. The detection reagents were prepared individually by dilution in Lysis buffer (supplied with the assay kit) just prior to dispensing. 1microl/well of cAMP-d2 and 1microl/well anti-cAMP-Eu3+-Cryptate antibodies were added simultaneously with BioRAPTR FRDtrade mark Workstation (Beckman Coulter). The plates were incubated at ambient temperature for 30 minutes and, then, FRET signal was read on Envision plate reader (PerkinElmer, Waltham, MA), at wavelengths 340nm (excitation), 615nm & 665nm (emission of donor and acceptor channels respectively).
On the % scale 0 is the no-effect control and ±100 the full control effect.

Sequence of Relaxin receptor 1 (Homo sapiens) (Q9HBX9 whole entry, looked up): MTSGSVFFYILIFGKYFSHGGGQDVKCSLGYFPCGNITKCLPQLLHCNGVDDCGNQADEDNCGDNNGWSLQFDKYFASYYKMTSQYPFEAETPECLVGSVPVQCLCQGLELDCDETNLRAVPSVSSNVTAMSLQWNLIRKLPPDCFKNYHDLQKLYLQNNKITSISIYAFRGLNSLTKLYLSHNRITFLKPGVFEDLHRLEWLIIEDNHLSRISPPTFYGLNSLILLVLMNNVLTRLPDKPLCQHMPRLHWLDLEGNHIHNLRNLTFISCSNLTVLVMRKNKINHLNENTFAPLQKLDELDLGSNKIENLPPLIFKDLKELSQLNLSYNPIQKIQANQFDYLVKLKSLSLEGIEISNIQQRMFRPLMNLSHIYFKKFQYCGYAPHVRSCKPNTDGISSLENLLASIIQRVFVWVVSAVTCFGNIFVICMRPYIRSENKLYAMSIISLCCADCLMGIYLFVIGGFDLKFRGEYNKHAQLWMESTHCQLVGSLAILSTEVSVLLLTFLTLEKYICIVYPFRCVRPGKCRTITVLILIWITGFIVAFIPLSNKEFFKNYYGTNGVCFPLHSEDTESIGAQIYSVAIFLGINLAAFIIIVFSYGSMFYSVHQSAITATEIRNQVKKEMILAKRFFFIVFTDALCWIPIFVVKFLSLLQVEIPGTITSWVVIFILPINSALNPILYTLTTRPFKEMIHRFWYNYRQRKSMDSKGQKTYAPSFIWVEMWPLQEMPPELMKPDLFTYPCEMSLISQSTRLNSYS

Compound | activity change, negative = inhibition
O=C(NNC(=O)c1ccc(-c2ccccc2)cc1)Nc1ccccc1 | -86.2% (active)
CC(C)c1ccc(NC(=O)c2ccc3c(O)c(S(=O)(=O)c4ccccc4)c(=O)[nH]c3c2)cc1 | -14% (inactive)
O=C(Nc1nc2c(s1)CCCC2)c1ccccc1F | -33.1% (inactive)
CC(CCCc1ccccc1)NC(=O)c1nn(-c2ccc(Cl)cc2)nc1CO (centres undefined) | -85.1% (active)
CCN(C(=O)CN1C(=O)/C(=C/c2ccc(F)cc2)SC1=S)C1CCS(=O)(=O)C1 (centres undefined) | 5.31% (inactive)
Cc1cc2c(cc3c(SCc4cccc(Cl)c4)nnc(C)n32)o1 | -4.3% (inactive)
CC(C)c1ccc(NC(=O)Cn2nnc(C(=O)NCCc3ccccc3)c2N)cc1 | 7.65% (inactive)
O=C(Nc1ccccc1Cl)N1CCC(CN2CCCC2)CC1 | 2.65% (inactive)
COc1cccc(C(c2c(O)cc(C)n(Cc3ccco3)c2=O)N2CCN(c3ccccc3)CC2)c1 (centres undefined) | -4.37% (inactive)
CC(OC(=O)CN1C(=O)c2ccccc2C1=O)C(=O)c1ccccc1 (centres undefined) | 6.31% (inactive)
O=C(COc1ccccc1Cl)Nc1ccc2nc(SCC(=O)N3CCCC3)sc2c1 | 0.0142% (inactive)
Cc1ccccc1CNC(=O)CCC(=O)N1Cc2ccccc2Oc2ncccc21 | -120% (active)
Cc1ccnc(SCC(N)=O)n1 | -83.8% (active)
O=C(CN1CCN(c2ccc(Cl)cc2)CC1)c1ccccc1 | 6.85% (inactive)
Cc1c(NC(=O)Cc2ccccc2)cccc1-c1nc2cccnc2s1 | 5.77% (inactive)
COc1ccc(C)cc1N(C)C(=O)c1c(C)oc2ncnc(N3CCOCC3)c12 | -0.158% (inactive)
Oc1ccc(/C=N/Nc2ccc(C(F)(F)F)cn2)cc1O | -72.1% (active)
O=C(NCC(c1ccc(Cl)cc1)N1CCOCC1)c1ccccc1F (centres undefined) | -0.553% (inactive)
Cc1ccccc1NC(=S)NC(=O)Cc1ccc(Cl)cc1 | -24.7% (inactive)
O=C(OCC(O)CO)c1ccccc1Nc1ccnc2c(C(F)(F)F)cccc12 (centres undefined) | -23.3% (inactive)
S=c1[nH]nc(-c2cc(-c3ccccc3)n[nH]2)n1/N=C/c1c2ccccc2cc2ccccc12 | -78.7% (active)
CC(C)Cn1c(=O)c2ccccc2n2c(CCC(=O)NCc3ccccn3)nnc12 | 1.58% (inactive)
CC(=O)C1=C(C)NC(C)=C(C(C)=O)C1c1cn(-c2ccccc2)nc1-c1cccs1 | -18.3% (inactive)
COC(=O)c1nn(-c2cccc(Cl)c2)ccc1=O | -8.77% (inactive)
O=C(CSc1ccc([N+](=O)[O-])cn1)Nc1ccc(N2CCOCC2)c(Cl)c1 | -1.58% (inactive)
Cc1cccc(C)c1NC(=O)c1ccc(N)cc1 | 14.2% (inactive)
Cc1ccc(C)c(N2CCN(C(=O)Cn3nc(C)c4sc5ccccc5c4c3=O)CC2)c1 | -3.69% (inactive)
O=C(OCC(O)C(O)COC(=O)c1ccccc1)c1ccccc1 (centres undefined) | -12.8% (inactive)
O=C(COC(=O)c1ccccn1)NNC(=O)c1ccc([N+](=O)[O-])cc1 | -74.5% (active)
